Test results taken from publication PMC4336329 (PLoS ONE, 2015).
The whole screen tested about 310,000 compounds, of which about 2,200 (0.71%) showed an effect of 50% or more. Effects have a minus sign here. For the sample, strong results were picked, then their nearest neighbours and some compounds at random.

These molecules were tested against human ether-à-go-go-related gene (hERG) potassium channel (human, UniProt Q12809) (assay: primary screen, population patch clamp on CHO cells stably expressing hERG; higher = less effect of the substance).
human ether-à-go-go-related gene (hERG) potassium channel, sequence (Q12809 whole entry, looked up): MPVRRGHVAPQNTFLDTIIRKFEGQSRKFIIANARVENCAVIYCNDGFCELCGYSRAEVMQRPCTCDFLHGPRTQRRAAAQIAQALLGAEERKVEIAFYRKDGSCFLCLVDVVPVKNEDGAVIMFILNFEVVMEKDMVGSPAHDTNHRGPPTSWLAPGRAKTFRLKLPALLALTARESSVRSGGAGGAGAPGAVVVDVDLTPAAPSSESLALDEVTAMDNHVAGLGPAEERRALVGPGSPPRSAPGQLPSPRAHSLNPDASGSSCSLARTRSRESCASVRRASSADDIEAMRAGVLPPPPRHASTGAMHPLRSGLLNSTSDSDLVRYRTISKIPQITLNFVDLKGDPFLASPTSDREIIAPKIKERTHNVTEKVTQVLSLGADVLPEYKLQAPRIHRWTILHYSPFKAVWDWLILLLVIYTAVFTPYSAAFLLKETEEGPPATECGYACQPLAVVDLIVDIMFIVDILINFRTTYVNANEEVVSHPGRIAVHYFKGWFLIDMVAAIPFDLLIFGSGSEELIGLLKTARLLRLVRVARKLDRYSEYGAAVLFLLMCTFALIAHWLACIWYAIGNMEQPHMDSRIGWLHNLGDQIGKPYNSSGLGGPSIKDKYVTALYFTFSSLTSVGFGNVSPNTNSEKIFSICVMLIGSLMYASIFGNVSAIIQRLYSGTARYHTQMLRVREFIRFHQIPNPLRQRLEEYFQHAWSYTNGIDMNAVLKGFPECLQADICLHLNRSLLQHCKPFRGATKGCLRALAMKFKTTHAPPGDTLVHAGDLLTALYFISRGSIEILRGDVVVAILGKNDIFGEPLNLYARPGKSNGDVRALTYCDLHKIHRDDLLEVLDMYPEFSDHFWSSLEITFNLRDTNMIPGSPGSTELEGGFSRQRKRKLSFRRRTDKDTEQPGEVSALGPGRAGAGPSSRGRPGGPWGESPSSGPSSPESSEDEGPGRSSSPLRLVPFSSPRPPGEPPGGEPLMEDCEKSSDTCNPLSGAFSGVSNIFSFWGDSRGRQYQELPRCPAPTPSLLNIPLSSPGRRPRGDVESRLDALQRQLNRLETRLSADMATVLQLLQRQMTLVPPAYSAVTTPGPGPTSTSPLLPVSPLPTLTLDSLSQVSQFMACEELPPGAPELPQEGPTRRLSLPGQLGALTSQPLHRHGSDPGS

**Q.** Which “hERG current change (%, negative = inhibition) at 1uM” value does the source give for CC(C)Cc1ccc(C(C)C(N)=NCCc2ccccc2)cc1.Cl (centres unmarked) here?
**A.** -16%

**Q.** How did the “hERG current change (%, negative = inhibition) at 1uM” value turn out when O=C(Cn1cnc2ccccc21)Nc1ccc(C(=O)O)cc1.O=C(O)C(=O)O was run?
**A.** -52.9%

**Q.** CCN1C(=S)SC(=O)C1=C1C=C(C)N(Cc2ccco2)C(C)=C1 was tested. Which “hERG current change (%, negative = inhibition) at 1uM” value did it give?
**A.** 1.56%

**Q.** How did the “hERG current change (%, negative = inhibition) at 1uM” value turn out when CCOC(=O)/C(N=Nc1sc(C(=O)OC)c(C)c1C(=O)OCC)=C(\O)CCl was run?
**A.** 14.4%

**Q.** For CCCn1c(=N)c(C(=O)NCC2CCCO2)cc2c(=O)n3cccc(C)c3nc21 (centres unmarked), which “hERG current change (%, negative = inhibition) at 1uM” value is on record?
**A.** -78.3%

**Q.** CCOCCCn1c(=NC(=O)c2cccs2)c(C#N)cc2c(=O)n3ccccc3nc21 was tested. Which “hERG current change (%, negative = inhibition) at 1uM” value did it give?
**A.** -49.3%

**Q.** CCN(CC)CCNCC(O)(c1ccc(Cl)cc1)c1ccc(Cl)cc1 was tested. Which “hERG current change (%, negative = inhibition) at 1uM” value did it give?
**A.** -84.4%

**Q.** How did the “hERG current change (%, negative = inhibition) at 1uM” value turn out when Cc1ccc(Cl)cc1N1CCN(S(=O)(=O)c2cnc[nH]2)CC1 was run?
**A.** 1.64%

**Q.** Which “hERG current change (%, negative = inhibition) at 1uM” value does the source give for CC(Oc1ccc(Cl)cc1)c1ccnc(N)n1 (centres unmarked) here?
**A.** 15.5%

**Q.** With CC(C)CNS(=O)(=O)c1ccc(OCC(=O)Nc2ccc3c(c2)OCCO3)cc1 as the molecule, how does the “hERG current change (%, negative = inhibition) at 1uM” value read?
**A.** 14.4%

**Q.** How did the “hERG current change (%, negative = inhibition) at 1uM” value turn out when COc1ccc2c(c1)CC1(CN2C)C(=O)NC(=O)N(CCc2ccccc2)C1=O (centres unmarked) was run?
**A.** -6.39%

**Q.** For CNC(=S)NNC(=O)c1cccc(N(C)C)c1, which “hERG current change (%, negative = inhibition) at 1uM” value is on record?
**A.** 2.36%

**Q.** Which “hERG current change (%, negative = inhibition) at 1uM” value does the source give for COc1ccc(C(=O)N2CCC(C(=O)Nc3ccc(OC)c(OC)c3)CC2)cc1 here?
**A.** 10.7%

**Q.** With CCN(CC)CCN(C(=O)C1=COCCO1)c1nc2c(OC)ccc(OC)c2s1.Cl as the molecule, how does the “hERG current change (%, negative = inhibition) at 1uM” value read?
**A.** -84.9%

**Q.** Which “hERG current change (%, negative = inhibition) at 1uM” value does the source give for N#Cc1c(NC(=S)NC(=O)C2CCCC2)sc2c1CCCCC2 here?
**A.** 10.1%

**Q.** How did the “hERG current change (%, negative = inhibition) at 1uM” value turn out when O=C(CCc1nc2cccnc2n1Cc1ccccc1)NCCc1ccc(Cl)cc1 was run?
**A.** -65.2%

**Q.** Which “hERG current change (%, negative = inhibition) at 1uM” value does the source give for Cc1ccc(NC(=O)CN2CCC(C(=O)c3ccc(F)cc3)CC2)cc1 here?
**A.** -50.1%

**Q.** With CC(C)c1csc(CN2CCN(Cc3ccc(F)c(F)c3)C(CCO)C2)n1 (centres unmarked) as the molecule, how does the “hERG current change (%, negative = inhibition) at 1uM” value read?
**A.** 2.23%

**Q.** With Cc1ccc(-n2cccc2/C=C2/C(=N)N3C(=NC2=O)SN=C3S(C)(=O)=O)cc1Cl as the molecule, how does the “hERG current change (%, negative = inhibition) at 1uM” value read?
**A.** 11.1%

**Q.** With CC(=O)/C=C\c1ccccc1OC(=O)c1cc2ccccc2oc1=O as the molecule, how does the “hERG current change (%, negative = inhibition) at 1uM” value read?
**A.** 16.3%

**Q.** For CCN1CCCC1Cn1cnc2c([nH]c3ccc(Cl)cc32)c1=O (centres unmarked), which “hERG current change (%, negative = inhibition) at 1uM” value is on record?
**A.** -69.4%

**Q.** CCc1nnc(NC(=O)c2cc(S(=O)(=O)N3CCCCC3)ccc2C)s1 was tested. Which “hERG current change (%, negative = inhibition) at 1uM” value did it give?
**A.** 1.93%

**Q.** How did the “hERG current change (%, negative = inhibition) at 1uM” value turn out when O=C(CCC(=O)c1cccs1)OCc1nc2ccccc2s1 was run?
**A.** 12.6%

**Q.** Which “hERG current change (%, negative = inhibition) at 1uM” value does the source give for Cl.O=S(=O)(NC1CCN(Cc2ccccc2)CC1)c1ccc2ccccc2c1 here?
**A.** 4.69%

**Q.** For COc1ccccc1C1c2ccc3ccccc3c2Oc2ncn(CCN(C)C)c(=N)c21 (centres unmarked), which “hERG current change (%, negative = inhibition) at 1uM” value is on record?
**A.** -7%

**Q.** With Cc1cccc(OCC(=O)Nc2ccc(S(=O)(=O)Nc3ccccn3)cc2)c1 as the molecule, how does the “hERG current change (%, negative = inhibition) at 1uM” value read?
**A.** 17.3%

**Q.** How did the “hERG current change (%, negative = inhibition) at 1uM” value turn out when CC(=O)c1ccc(Nc2cc(C)nc3ccc(C)cc23)cc1 was run?
**A.** -53.2%

**Q.** For CCN1CCN(c2nc(-c3ccccc3Cl)nc3ccccc23)CC1.Cl, which “hERG current change (%, negative = inhibition) at 1uM” value is on record?
**A.** -39.1%

**Q.** Cc1cc(N2CCOCC2)n2nc(C)c(-c3ccc(Cl)cc3)c2n1 was tested. Which “hERG current change (%, negative = inhibition) at 1uM” value did it give?
**A.** 7.28%

**Q.** For Cc1ccc(C)c(CSC2=NCCN2S(=O)(=O)c2ccccc2)c1, which “hERG current change (%, negative = inhibition) at 1uM” value is on record?
**A.** 7.31%

**Q.** Which “hERG current change (%, negative = inhibition) at 1uM” value does the source give for CN1CCN(C2=C(Cl)C(=O)N(CCc3ccccc3)C2=O)CC1 here?
**A.** 17.7%

**Q.** With Cc1nn(C)c(Cl)c1CN1CCC(CO)(CCOc2ccccc2)CC1 as the molecule, how does the “hERG current change (%, negative = inhibition) at 1uM” value read?
**A.** -12.9%

**Q.** How did the “hERG current change (%, negative = inhibition) at 1uM” value turn out when Cc1ccc(NC(=O)c2ccncc2)cc1S(=O)(=O)N(C)C was run?
**A.** 0.0196%

**Q.** Which “hERG current change (%, negative = inhibition) at 1uM” value does the source give for N/C(=N\OC(=O)CCC1CCCCC1)c1cccc([N+](=O)[O-])c1 here?
**A.** 3.64%

**Q.** With Cn1c(C(=O)N2CCN(c3ccc(Cl)cc3)CC2)cc2c(=O)[nH]c3ccccc3c21 as the molecule, how does the “hERG current change (%, negative = inhibition) at 1uM” value read?
**A.** -56%

**Q.** CCOc1ccc(CSC2=NCCN2)cc1Cl.Cl was tested. Which “hERG current change (%, negative = inhibition) at 1uM” value did it give?
**A.** -4.54%

**Q.** For COC(=O)c1ccc(Cn2cnc3c(cnn3-c3ccc(C)c(C)c3)c2=O)o1, which “hERG current change (%, negative = inhibition) at 1uM” value is on record?
**A.** 7.86%

**Q.** For CC12CC3(C)CC(C)(C1)CC(C(=O)NCC(=O)O)(C2)C3, which “hERG current change (%, negative = inhibition) at 1uM” value is on record?
**A.** 19.5%

**Q.** With CC1CCN(CCCCOc2ccc(Br)cc2)CC1 as the molecule, how does the “hERG current change (%, negative = inhibition) at 1uM” value read?
**A.** -30.4%

**Q.** With COCCCNC(=O)c1ccc(OC)c(OC2CCN(C(C)C)CC2)c1 as the molecule, how does the “hERG current change (%, negative = inhibition) at 1uM” value read?
**A.** 14.6%

**Q.** CN1CCN(Cc2c(O)ccc3occ(C(=O)c4ccccc4)c23)CC1 was tested. Which “hERG current change (%, negative = inhibition) at 1uM” value did it give?
**A.** -14.3%

**Q.** With Cn1c(N)c(C(=O)COC(=O)CSc2ccc(Cl)cc2)c(=O)n(C)c1=O as the molecule, how does the “hERG current change (%, negative = inhibition) at 1uM” value read?
**A.** -2.13%

**Q.** For O=C(O)Cn1c(=O)c2c(c3ccccc31)CCC2, which “hERG current change (%, negative = inhibition) at 1uM” value is on record?
**A.** 11.5%

**Q.** With COc1cc2ncc(C(=O)c3ccccc3)c(N3CCN(Cc4ccccc4)CC3)c2cc1OC as the molecule, how does the “hERG current change (%, negative = inhibition) at 1uM” value read?
**A.** 8.52%

**Q.** With O=c1cc(CN2CCN(Cc3ccccc3)CC2)c2ccc(O)cc2o1 as the molecule, how does the “hERG current change (%, negative = inhibition) at 1uM” value read?
**A.** -79.7%

**Q.** How did the “hERG current change (%, negative = inhibition) at 1uM” value turn out when Cc1ccc(S(=O)(=O)N2CCCC2C(=O)Nn2cnnc2)cc1 (centres unmarked) was run?
**A.** 11.7%

**Q.** For O=C(CSc1ccc2nnc(-c3ccccn3)n2n1)Nc1ccc2c(c1)OCCO2, which “hERG current change (%, negative = inhibition) at 1uM” value is on record?
**A.** -2.96%

**Q.** COC(=O)c1ccc(NC(=O)CCN2CCN(CCC(=O)Nc3ccc(C(=O)OC)cc3)CC2)cc1 was tested. Which “hERG current change (%, negative = inhibition) at 1uM” value did it give?
**A.** 1.76%

**Q.** Which “hERG current change (%, negative = inhibition) at 1uM” value does the source give for O=C(Nc1ccc2oc(-c3ccncc3)nc2c1)c1ccccc1F here?
**A.** 7.55%

**Q.** CCc1ccc(CN2CCC(n3nccc3NC(=O)c3ccccc3Cl)CC2)cc1 was tested. Which “hERG current change (%, negative = inhibition) at 1uM” value did it give?
**A.** -92.3%

**Q.** COc1cccc(-c2cccc(NC(=O)C3CCN(Cc4cccc(C)n4)CC3)c2)c1 was tested. Which “hERG current change (%, negative = inhibition) at 1uM” value did it give?
**A.** -46.7%

**Q.** How did the “hERG current change (%, negative = inhibition) at 1uM” value turn out when CCC(=O)N1CCN(c2nc(-c3ccc(Cl)cc3)cs2)CC1 was run?
**A.** 9.84%

**Q.** With COc1ccc(CNC(=S)Nc2ccc(-c3ccccc3)cc2)cc1 as the molecule, how does the “hERG current change (%, negative = inhibition) at 1uM” value read?
**A.** 6.99%

**Q.** Which “hERG current change (%, negative = inhibition) at 1uM” value does the source give for CCOCc1c(C(=O)NCc2ccccc2CN2CCCC2)oc2ccccc12 here?
**A.** -60.1%

**Q.** Which “hERG current change (%, negative = inhibition) at 1uM” value does the source give for O=C(CN(C(=O)c1csnn1)c1ccc2c(c1)OCCO2)NCc1ccc(F)cc1 here?
**A.** -1.13%

**Q.** Cl.OC(COCc1ccccc1)CN1CCCC1 (centres unmarked) was tested. Which “hERG current change (%, negative = inhibition) at 1uM” value did it give?
**A.** 1.21%
